Screens as filed in PubChem.
aSyn 5UTR act – Activators via SNCA 5'UTR binding, MLPCN; activity score, % (tested at 7.5 µM), hits read low; alpha-synuclein 5'UTR reporter, activators screen; actives 7.1% (n = 300,000); in the data active means activity score below about -60%
A number is an active result; i = inactive. Only a sample is shown.

SMILES	aSyn 5UTR act
O=c1nc2sc3ccccc3n2c(=O)n1-c1ccc(Cl)cc1	-189
O=c1c2ccccc2nnn1CSc1ccccc1	-74.7
CCC(=O)c1ccc(N2CCCCCC2)c(F)c1	-133.2
COc1ccc(N=c2oc3ccccc3cc2C(=O)Nc2ccccn2)cc1OC	-107
NNc1nc2ccc(F)cc2s1	-254
CCc1nc2ccc(C(=O)NC3CCC(C)CC3)cc2nc1CC (stereo not drawn)	-85.8
C/C(CC(C)(C)C1CCCCC1)=N\NC(N)=S	-76
COC(=O)/C=C1\C(=O)N(c2nc3ccc(OC)cc3s2)C(=S)N1c1ccc(F)cc1	-69.1
CCn1cc(NC(=O)CCl)c(C)n1	-103.6
COc1cccc([C@@H]2Oc3ccc(OC)cc3C(=O)[C@H]2O)c1	-138
C=C(C)CSc1nnc(-c2cccc(Cl)c2)n1N	-84.9
N#C/C(C(=O)c1ccccc1)=C1/CCCCCN1	-112.9
O=c1c2c3c(sc2nc(NCCO)n1Cc1ccco1)CCCCC3	-118.0
Cc1nn(-c2ccccc2)c(C)c1C(=O)OCC(=O)N(C)C1CCS(=O)(=O)C1 (stereo not drawn)	-90.4
CCCNC(=O)OCCC12CC3CC(CC(C3)C1)C2	-92.2
C=CCN=C1NN=C(c2cc(C)n(CCOC)c2C)CS1	i
O=C1Nc2ccccc2S/C1=C/Nc1cccc(Cl)c1	-202.5
Cc1ccc(/C=N/NC(=O)c2n[nH]c3c2CCCC3)cc1	i
O=c1[nH]c2ccccc2nc1-c1cccs1	-152
O=C(COc1ccc(Br)cc1Cl)NC(=S)Nc1ccccn1	-100
CCCCN(CC)CCCNC(=O)c1cc2c(=O)n(CC)c3ccccc3c2s1	-321
O=C(Nc1ccc(Cl)cc1F)c1ccccc1Br	-207
Cc1ccc(CSc2nnc(SCC(=O)N/N=C/C=C/c3ccccc3[N+](=O)[O-])s2)cc1	i
O=[N+]([O-])c1nn(-c2ccc3c(c2)OCCO3)n(O)c1=NC1CCCCC1	-64.5
Nc1nonc1-n1nnc(C(=O)N/N=C/c2ccc(OCc3cccc(Cl)c3)cc2)c1CN1CCCCC1	-136
SMILES	aSyn 5UTR act
COc1ccc(-n2nc([N+](=O)[O-])c(=NCc3ccco3)n2O)cc1	-83.2
Cc1ccc2c(c1)sc(=NC(=O)c1cccs1)n2C	i
O=C(Nc1ccc(N2CCOCC2)c(Cl)c1)c1ccc(Br)o1	-253.2
COC(=O)c1ccc2nc(-c3cccc(N)c3)cn2c1	i
Nc1n[nH]c2ccccc12	-61.6
CC1CCCN(c2nc3ccsc3c(=O)s2)C1 (stereo not drawn)	-148.2
Cc1nc(Cl)sc1C(=O)Nc1ccccc1	-67
Cc1cc(C)n(-c2nc(-c3ccc(Cl)cc3)cs2)n1	-93
COc1ccc(N=Cc2nc(-c3ccccc3)oc2OC(=O)c2ccccc2)cc1	-92
CC(C)(C)C(=O)/C(=C\c1cccc([N+](=O)[O-])c1)n1cncn1	-129.0
CCc1ccc(CNc2ccc3c(c2)ncn3C(C)(C)C)cc1	-156
CCCn1c(O)c(C=Nc2ccccc2)sc1=S	-86
COc1ccc(N(CC(=O)Nc2cc(Cl)ccc2OC)S(=O)(=O)c2c(C)noc2C)cc1	i
O=C(Cn1cc(C(=O)C2CC2)c2ccccc21)NCc1ccccc1	-81
Cc1cc2nc(N3CCN(C(=O)c4ccco4)CC3)sc2cc1C	-128.8
COc1ccc2cc(C(=O)NCc3ccccc3)[nH]c2c1	-66
Cc1cc(C(=O)Nc2cccc3cccnc23)ccc1[N+](=O)[O-]	-105.5
COc1ccc(C(=O)Nc2cccc(N(C)S(C)(=O)=O)c2)cc1OC	-168.1
CCCCN(CC)CCNC(=O)c1cc2c(=O)n(C)c3ccccc3c2s1	-67.2
COc1ccc(C(=O)Nc2ccnc(-c3cccnc3)n2)cc1	-166
O=C1C(Nc2ccc(O)cc2)=C/C(=N/S(=O)(=O)c2cccs2)c2ccccc21	i
O=C(O)c1ccc(/C=N/N2CCN(c3ccccc3)CC2)cc1	-207.0
CCN(CC(=O)Nc1ccc2c(c1)OCCO2)C(=O)c1ccc(Cl)cc1Cl	-111.7
COc1cc2c(cc1NC(=O)C(C)OC(=O)C1CC(=O)N(Cc3ccco3)C1)oc1ccccc12 (stereo not drawn)	-127
CSc1nc2nccc(/C=C\c3ccccc3)n2n1	-88.9
SMILES	aSyn 5UTR act
CCOC(=O)c1csc(NC(=O)c2ccc3c(c2)OCCO3)n1	-78.5
O=C(Nc1sc(-c2ccccc2)cc1C(=O)O)c1ccccc1	-100
COc1ccsc1C(=O)Nc1ccc(F)cc1F	-68.6
CNC(=O)c1ccc(-c2nc(-c3ccccc3)cs2)cc1	-116.5
Cc1ccc2nsnc2c1NC(=S)NC(=O)c1ccco1	-93.7
COc1ccc(C2=NN(C(N)=S)C(c3ccco3)C2)cc1 (stereo not drawn)	-87
CN1CCN(/N=C/c2ccc(N(c3ccccc3)c3ccccc3)cc2)CC1	i
CC(C)c1ccc(NC(=O)c2csnn2)cc1	-98
CN(C)Cc1c(-c2ccc(Cl)cc2)nc2ccccn12	-151
CCOc1cc(-c2nc3ccccc3s2)ccc1O	-98.4
O=C(c1cccs1)N1CCN(c2nc3ccccc3s2)CC1	-66
CC(C)Oc1ccc(Nc2ncnc3ccccc23)cc1	-136.0
COc1ccc(C(=O)NOCc2ccccc2)cc1	-74.3
O=C(c1ccc(F)cc1)c1ccc(N2CCCC2)cc1	-146.8
Cc1cccc(-n2ccnc2SCC(=O)Nc2nccs2)c1	-132.4
O=C(Nc1nccs1)c1ccc2c(=O)n3c(nc2c1)CCCCC3	-128.6
Cc1cc(C(=O)N/N=C/c2ccc(C)s2)n[nH]1	-97
Cc1cc(NC(=O)COc2cccc3cccnc23)no1	-95.6
CC(=O)c1cnc(Nc2cccc(C)c2)s1	-136.7
Clc1ccccc1-c1nnc(-c2ccccc2Cl)o1	-158.3
Oc1ccc(Nc2ncnc3c2oc2ccccc23)cc1	-116.0
CCOc1ccc(N/C(N)=N/c2nc(CSc3nnc(C)s3)cc(=O)[nH]2)cc1	i
Nn1c(COc2ccccc2)nc2ccccc2c1=O	-70
O=C(/C=C/c1ccc([N+](=O)[O-])cc1)/C=C/c1ccco1	-215
O=C(Nc1cccc(Cl)c1)Nc1cccc(Cl)c1	-136.9
SMILES	aSyn 5UTR act
C/C(=N/NC(=O)c1ccccc1)C1=C(O)CC(C)(C)CC1=O	-95
CC(=O)c1sc2c(c1OC(=O)c1ccc(Cl)cc1Cl)c(=O)n(-c1ccccc1)c(=S)n2-c1ccccc1	i
CC(=O)c1ccc(NC(=S)NCc2ccco2)cc1	-66.7
Cc1ccc(NC(=O)N2CCCCCC2)cc1	-74.2
COc1ccc(/C=C/c2nc(-c3ccccc3O)n[nH]2)cc1OC	-131.9
O=C(NC(=S)NC1CCCCC1)c1ccc(F)cc1	-162.3
O=C(CN1CCCCC1)Nc1nc(-c2ccccc2)cs1	-76.7
Cc1cccc(OCC(=O)Nc2ccc(NC(=O)c3ccco3)cc2)c1	-66.5
Nc1c(C(=O)Nc2ccc3c(c2)OCCO3)nnn1Cc1cccc(F)c1	-176
CCCNc1nc(C)nc2c1cnn2CCc1ccccc1	-105
COCC(C)N1CCC(Oc2cccc(C(=O)NCCc3ccccc3)c2)CC1 (stereo not drawn)	-72
CS(=O)(=O)Nc1ccc(C2=NN(S(C)(=O)=O)C(c3ccc4c(c3)OCO4)C2)cc1 (stereo not drawn)	-207
COc1ccc(C2=NC(c3ccccc3)CO2)cc1 (stereo not drawn)	-118
COc1ccc(S(=O)(=O)N[C@@H](C)C(=O)OCC(=O)Nc2cc3oc4ccccc4c3cc2OC)cc1	-128.9
Cn1nc([N+](=O)[O-])nc1Sc1nnc(-c2ccccc2)o1	i
O=C(N/N=C/c1cccc2ccccc12)c1cccs1	-163.9
